Assay outcomes from PubChem.
VP16 counter: inhibits Gal4-VP16 luciferase reporter, ROR gamma counter-screen | actives 3.5% (n = 310,000) | Drosophila S2 Gal4-VP16 UAS-luciferase, luminescence, 20 h | AID 2546 | Potency, µM (doses to about 53.6 µM), most hits filed as inhibitors;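 also: Gal4-VP16 expression switched on by copper sulfate through the metallothionein promoter; nearly all actives have a fitted effect of over 50% in size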
RORgamma inh: blocks mouse ROR gamma transcriptional activity; Potency, µM (series often up to 53.6 µM), usual class: inhibitors; P51450; actives 5.4% (n = 310,000); AID 2551; Drosophila S2 Gal4-RORgamma UAS-luciferase reporter, 20 h; also: nearly all actives have a fitted effect of over 60% in size
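Schneider cells (Drosophila), stable Gal4 DBD–ROR gamma + UAS-luc; 1 hr cmpd preincubation; Cu2+ induction 700 uM final; 20 hr ambient; luminescence.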
ERG Ets-DNA blk: ERG Ets/DNA interaction inhibition; P11308; fluorescence polarization, His-ERG Ets domain / labelled DNA; Potency, µM (highest dose often 76.9 µM), usual class: inhibitors; actives 0.028% (n = 370,000); active = well fitted inhibition curve with a large enough effect in the polarisation, with a control signal flat; inconclusive = small, poorly fitted or top-dose-only effect, or effect the other way, or a change in a side signal; inactive = no such curve, though single readings can be large or run the other way; the % refers to the polarisation;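 also: polarization taken with two DNA probes labelled with fluorescein and Texas red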
Target sequence (P11308 whole entry, looked up, the tested form may be a part): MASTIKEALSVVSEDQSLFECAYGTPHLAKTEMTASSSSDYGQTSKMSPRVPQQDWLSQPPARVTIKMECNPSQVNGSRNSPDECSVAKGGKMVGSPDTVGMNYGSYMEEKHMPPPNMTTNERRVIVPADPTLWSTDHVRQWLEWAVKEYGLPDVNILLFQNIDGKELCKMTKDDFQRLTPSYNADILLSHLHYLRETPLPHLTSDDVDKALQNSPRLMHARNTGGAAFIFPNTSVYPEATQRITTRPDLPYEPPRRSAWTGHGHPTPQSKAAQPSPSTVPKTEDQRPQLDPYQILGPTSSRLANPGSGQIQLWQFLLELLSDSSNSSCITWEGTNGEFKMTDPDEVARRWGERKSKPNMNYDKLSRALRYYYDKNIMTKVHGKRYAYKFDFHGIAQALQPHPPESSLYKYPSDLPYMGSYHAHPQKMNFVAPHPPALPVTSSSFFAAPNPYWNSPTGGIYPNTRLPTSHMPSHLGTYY
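His-tagged ERG Ets domain (1 uM in the protein solution; 300mM KCl, 50mM Tris-HCl, 1mM EDTA, 1mM DTT, pH 7.5) received compound, then a probe mix of 5 nM fluorescein-DNA and 100nM Texas-615-DNA. Fluorescence polarization was read for both dyes.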
Giardia killer: Giardia lamblia killing; Giardia lamblia trophozoite viability; activity change, % at 7.66 µM, hits read low; actives 0.15% (n = 340,000); in the data active = activity change below about -80%; inconclusive = between about -30% and that limit;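 also: parasites exposed to compound for two days anaerobically before the ATP read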
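Giardia lamblia trophozoites (100 cells/well) were incubated with compounds for 48 h at 37 deg C under anaerobic conditions. Viability was read as ATP content by one-step luminescence after 15-30 min at room temperature.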
Integrin act MD: integrin-mediated muscular dystrophy alleviation activation; Potency, µM (doses to about 38.3 µM), most hits filed as activators; alpha7betagal myoblasts, beta-gal FDG fluorescence, 48 h; actives 0.064% (n = 350,000); also: nearly all actives have a fitted effect of over 60% in size
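Alpha7betagal+/- myoblasts (passage 13) were plated 16-24 hr, then exposed to compounds (1:260 dilution of DMSO stock) for 48 hours at 37C. After MPER lysis, β-galactosidase reporter activity was read as FDG fluorescence (ex 480/em 540) after 30 minutes.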
Hits are given with their value; 0 = inactive; ? = inconclusive; - = no result given; [ ] = remark or other dose. This excerpt belongs to a sample that is enriched for hits. Unless noted, calls follow the shape of the dose curve; as a rule, active = well fitted curve in the direction sought with a large enough effect; inconclusive = small, poorly fitted or top-dose-only effect, or another doubt; inactive = no such curve, though single readings can be large; an effect the other way counts as inactive or inconclusive.

SMILES	VP16 counter	RORgamma inh	ERG Ets-DNA blk	Giardia killer	Integrin act MD
Cc1cc(C(=O)COC(=O)c2nccnc2N)c(C)n1C	?	10µM	0	0	0
COC(=O)C1CCN(S(=O)(=O)c2ccc(N3CCCCS3(=O)=O)cc2)CC1	-	-	0	-	-
Cc1ccc(NC(=S)Nc2ccc(S(=O)(=O)Nc3ncccn3)cc2)cc1Cl	?	32µM	-	-	-
O=C(Nc1cccc(Cl)c1)N(Cc1nc2ccccc2c(=O)[nH]1)C1CCCC1	?	14µM	0	0	0
CCCn1c(NC(=O)c2ccco2)nc2ccccc21	0	0	-	0	0
O=C(O)c1ccc(NCc2nc3ccccc3n2Cc2ccccc2)cc1	0	0	0	0	0
O=C(O)c1ccc(NC(=S)NC(=O)c2ccc(-c3ccccc3)cc2)cc1	0	0	0	0	0
Cc1ccccc1CN1CCN(CC(=O)NCc2ccc3c(c2)OCO3)C1=O	0	0	0	0	0
CCOC(=O)c1c(C)[nH]c(C(=O)OC/C(O)=C(\C#N)c2nc3ccccc3[nH]2)c1C	?	?	0	0	0
COc1ccccc1-n1cc2c([N+](=O)[O-])cc([N+](=O)[O-])cc2n1	0	0	0	-85.3	0
CCC(C)(C)n1nnnc1C(c1cccnc1)N1CCCc2ccccc21 (centres undefined)	0	0	-	0	0
Nc1ncnc(Sc2ccccc2)c1[N+](=O)[O-]	?	10µM	0	0	0
Cc1csc(Nc2ccccc2C(F)(F)F)n1	0	0	0	0	0
O=C(CN1CCCCCC1)NN(Cc1ccccc1)c1ccccc1	0	0	0	0	0
FC(F)(F)c1ccc(/C=N/NC(=S)NC2CCCCC2)cc1	4.5µM	0.63µM	0	0	0
C=C(C)C1CC=C(C)/C(=N/NC(=S)Nc2ccccc2)C1 (centres undefined)	1.12µM	1.12µM	0	0	0
COc1ccc(OC)c(C2CC(c3ccccc3)=NN2C(=S)Nc2ccccc2)c1 (centres undefined)	0	0	0	0	0
O=S(=O)(Nc1ccc(F)cc1)N1CCOCC1	0	?	0	0	0
S=c1[nH]nc(COc2ccccc2)n1/N=C/c1ccc(Br)cc1	0	?	0	0	0
CCN(CC)Cc1nc2c(c(=O)[nH]1)C1(CCCCC1)Cc1ccccc1-2	11µM	11µM	0	0	0
Cc1cccnc1NC(=S)NCCc1ccccc1	10µM	2.82µM	0	0	0
COc1cccc(-c2ccc(SCC(=O)NC3CCCC3)nn2)c1	0	0	0	0	0
CC(C)C(=O)NC(=S)N(Cc1ccccc1)Cc1ccccc1	5µM	2.8µM	0	0	0
CC(C)N1CC(O)=C(c2nc3ccccc3[nH]2)C1=N	0	0	0	0	0
Cc1ccc(Cl)c(NC(=S)N(CCCN2CCOCC2)Cc2ccco2)c1	?	8.9µM	-	0	0
SMILES	VP16 counter	RORgamma inh	ERG Ets-DNA blk	Giardia killer	Integrin act MD
COC(=O)CCC(=O)Nc1ccc(NC(=O)CCC(=O)OC)cc1	0	0	0	0	0
CCC(C)Nc1nc(-c2ccccn2)nc2ccccc12 (centres undefined)	3.5µM	0.71µM	0	0	0
Cc1ccc(NC(=O)CSc2nc3ncccc3[nH]2)cc1F	-	-	0	-	-
CCn1c(N)nc2c1c(=O)n(C)c(=O)n2C	0	0	0	0	0
COC(=O)C1=C(C(=O)OC)SC2(S1)C(C(=O)OC)=C(C(=O)OC)SC1=C2c2cccc(C)c2NC1(C)C	?	5.62µM	0	0	0
COC(Cc1n[nH]c(=S)n1-c1ccc(Cl)cc1)OC	0	?	0	0	0
Clc1ccc2[nH]c3c(NCCN4CCOCC4)ncnc3c2c1	-	0[0.365 µM]	0	0	0
CCCCn1c(CNC(=O)c2cccs2)nc2ccccc21	?	11.2µM	0	0	0
Cc1cc2ccccc2n1CCNC(=O)c1ccc(S(=O)(=O)N2CCCCC2)cc1	0	0	25µM	0	0
C=CCNC(=S)Nc1c(N)n(C)c(=O)n(C)c1=O	0	0	0	0	0
NCCCCCCNc1nc2c(N)ncnc2n1[C@@H]1O[C@@H]2COP(=O)(O)O[C@H]2[C@H]1O	0	0	-	-	-
Oc1ccc(C(=Nc2ccccc2)c2ccccc2)c(O)c1	-	-	0	0	0
S=c1[nH]nc(-c2ccccc2)c2ccccc12	11.2µM	7.08µM	0	0	0
COc1cccc(OC)c1OCCCCc1c(C)n[nH]c1C	0	0	0	0	?
CCCCNC(=S)NNC(=O)c1cc(-c2cccnc2)nc2ccccc12	0	?	0	0	0
O=C(Nc1nc2c(Cl)cccc2s1)c1ccc(S(=O)(=O)N2CCc3ccccc32)cc1	-	-	0	-	-
CCNC(=S)NNC(=O)Cn1nc(C)cc1C	0	10µM	0	0	0
CC(C)CC(=O)NC(=S)Nc1ccc(CN2CCOCC2)cc1	0	4.5µM	0	0	0
CC(C)Oc1ccc(C(=O)Nc2ccccc2N2CCOCC2)cc1	0	0	0	0	0
Cc1ccc(C(C[N+](=O)[O-])Sc2ccc(N)cc2)cc1 (centres undefined)	5.6µM	11µM	0	0	0
N[C@](CC1c2ccccc2Oc2ccccc21)(C(=O)O)[C@@H]1C[C@@H]1C(=O)O	0	0	-	-	-
Cc1ccc(NC(=S)NNS(=O)(=O)c2ccc3ccccc3c2)cc1Cl	?	11µM	0	0	0
COc1ccc(NC(=S)N(CCCN2CCOCC2)C(C)c2cc3ccccc3o2)cc1 (centres undefined)	0	10µM	0	0	0
CN(C)c1ccc(/C=N/n2c(COc3ccccc3)n[nH]c2=S)cc1	4µM	3.2µM	0	0	0
CCc1ccc2oc(-c3cc(N=Cc4cccc(OC)c4O)ccc3O)nc2c1	?	11.2µM	0	0	0
SMILES	VP16 counter	RORgamma inh	ERG Ets-DNA blk	Giardia killer	Integrin act MD
COC(=O)COc1c(Cl)cc(Cl)c2ccc(C)nc12	22µM	?	0	0	0
NS(=O)(=O)c1ccc(N=Nc2c(O)ccc3ccccc23)cc1	0	0	0	0	0
CC(=O)Nc1nc2ccccc2n1CCOc1ccccc1	0	0	0	0	0
O=C(Nc1ccccc1)c1cccc2c(=O)c3c([nH]c12)CCCC3	-	-	0	-	-
Cc1ccc(S(=O)(=O)/N=C2\C=C(Nc3cccc(C(=O)O)c3)C(=O)c3ccccc32)cc1	?	16µM	0	0	0
COC(=O)CN1C(=O)[C@@H]2[C@H](C1=O)[C@@H]1CC(C(=O)OC)=C[C@@H](C(=O)OC)C3C1=C(C(=O)[C@@]3(C)NC(=O)c1ccccc1)[C@@H]2C (some centres undefined)	0	0	-	0	-
CCCC/C=C/[C@H](c1ccccc1)[C@H](CO)Cc1cnc2ccccc2c1	0	0	-	0	-
Cc1ccc(Nc2nc3ccccc3c(=O)s2)cc1	11µM	6.3µM	0	0	0
O=C(NCCO)C(=O)Nc1c2c(nn1-c1ccc(F)cc1)CSC2	-	-	0	-	-
S=c1[nH]nc(Cc2n[nH]c(=S)n2-c2ccccc2)n1-c1ccccc1	0	0	?	0	0
S=c1[nH]ccn1-c1cccc(Cl)c1	?	13µM	0	0	0
